Reference: PubChem BioAssay (NCI)
Compounds without any hit were thinned out: in the full panel of roughly 79,000, 15% have a hit. Cut-off read from the data, not from the text of the source: active = growth inhibition above about 70%; inactive = the rest. Where a SMILES comes first, the peptide text is derived from it. Bridges are numbered along the chain shown (N, C = ends). [ ]: non-standard residue; d: D form. The star is where a group is joined. ξ: configuration not given here. ξNMePhe(4-NMe2) = CNC(Cc1ccc(N(C)C)cc1)C(=O)O; Picolinoyl(3-OH) = O=C(c1ncccc1O)*; ξPip(4-oxo) = O=C1CCNC(C(=O)O)C1; Phg = N[CH](C(=O)O)c1ccccc1; Abu = CC[CH](N)C(=O)O

Tests used:
[1] = NCI Yeast Anticancer Drug Screen. Data for the rad50 strain (AID 155);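 note: 0% = growth of vehicle-only cultures of the same strain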; details: S. cerevisiae rad50 strain growth inhibition; at 50.0 µM; hits give high values
Procedure, shortened: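 Compounds were tested on a yeast strain with an engineered DNA damage repair alteration; the reported value is growth inhibition normalised to vehicle treatment.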

[2] = NCI Yeast Anticancer Drug Screen. Data for the mec2-1 strain (AID 157); details: S. cerevisiae mec2-1 strain, at 50.0 µM, hits give high values
Procedure, shortened: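 Using mec2-1 yeast: add compound, measure growth, express inhibition versus vehicle-treated cultures.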

[3] = NCI Yeast Anticancer Drug Screen. Data for the sgs1 mgt1 strain (AID 161);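 note: 0% = growth of cultures given vehicle only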; details: S. cerevisiae sgs1 mgt1 strain, at 50.0 µM, hits give high values
Procedure, shortened: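 Yeast cells carrying a defined DNA-repair defect were exposed to test compounds. Growth inhibition was measured relative to vehicle-treated controls.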

[4] = NCI Yeast Anticancer Drug Screen. Data for the cln2 rad14 strain (AID 165);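 note: 0% = growth equal to vehicle treated cultures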; details: S. cerevisiae cln2 rad14 strain, at 50.0 µM, hits give high values
Procedure, shortened: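 Yeast strain cln2 rad14, bearing defects in cell cycle control and DNA repair, serves as the test system; values reflect growth inhibition compared with vehicle.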

[5] = NCI Yeast Anticancer Drug Screen. Data for the bub3 strain (AID 167); details: S. cerevisiae bub3 mutant strain, at 50.0 µM, hits give high values
Procedure, shortened: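 Growth of a checkpoint-deficient yeast mutant is measured after compound exposure. Values represent inhibition relative to vehicle.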

[6] = NCI Yeast Anticancer Drug Screen. Data for the mlh1 rad18 strain (AID 175); details: S. cerevisiae mlh1 rad18 strain growth inhibition; at 50.0 µM; hits give high values
Procedure, shortened: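 Steps: expose repair-defective yeast to compound; measure growth; express inhibition against vehicle-treated controls.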

Measured: growth inhibition

CCC1NC(=O)C(NC(=O)c2ncccc2O)C(C)OC(=O)C(c2ccccc2)NC(=O)C2CC(=O)CCN2C(=O)C(Cc2ccc(N(C)C)cc2)N(C)C(=O)C2CCCN2C1=O (stereo not drawn) (tested in a mixture with another compound) ({Picolinoyl(3-OH)}-T[Abu]P[ξNMePhe(4-NMe2)][ξPip(4-oxo)][Phg]; ester 1-C; configuration not given here)
inactive: [1] 19.4% | [2] -5.15% | [3] 3.3% | [4] 20.7% | [5] 9.45% | [6] -14.7%

CCCCC(CC)COC(C)=O (stereo not drawn)
inactive: [1] 14.4% | [2] -13.5% | [3] 2.15% | [4] 5.2% | [5] 12% | [6] 13.8%

NC(=O)N/N=C\c1ccco1
inactive: [1] 26.1% | [2] -9.8% | [3] -13.3% | [4] -11.4% | [5] -14.3% | [6] 13.1%

O=C(O)COCC(=O)O
inactive: [1] 34.1% | [2] -15.2% | [3] -11.4% | [4] -53.2% | [5] 5.85% | [6] 4.75%

C=CCNc1ccccc1
inactive: [1] 31.2% | [2] 4.35% | [3] 7.55% | [4] -36.6% | [5] 17.6% | [6] 13.7%

O=C(CS)Nc1ccc2ccccc2c1
inactive: [1] 3.5% | [2] -0.85% | [3] 22% | [4] -36.9% | [5] -7.85% | [6] -1.15%

CCOC(=O)C1OC1c1ccccc1 (stereo not drawn)
inactive: [1] 24.5% | [2] -6.45% | [3] -2.3% | [4] -4.5% | [5] -3.9% | [6] 22.9%

O=S(=O)(O)C(Nc1ccccc1)c1ccccc1 (stereo not drawn)
inactive: [1] -4.35% | [2] -27.7% | [3] 9.5% | [4] -0.25% | [5] 16% | [6] -11.6%

CC(=O)C1CCCCC1
inactive: [1] 26.7% | [2] 11.2% | [3] 4.5% | [4] 11.7% | [5] 1.2% | [6] 16.8%

CCOC(=O)c1[nH]c(C)c(C(C)=O)c1C
inactive: [1] -0.45% | [2] -22.5% | [3] 9% | [4] -10.5% | [5] -27% | [6] -8.15%

Nc1ccc(C(=O)c2ccc(N)c(Br)c2)cc1Br
inactive: [1] 15% | [2] -0.85% | [3] 6.6% | [4] -77.9% | [5] 43.3% | [6] 4.05%

NC(CSC(c1ccccc1)(c1ccccc1)c1ccccc1)C(=O)O (stereo not drawn)
inactive: [1] 1.4% | [2] -18.8% | [3] -28.9% | [4] 20.8% | [5] -8.25% | [6] -42.2%

O=[N+]([O-])c1ccc(Sc2ccncn2)c([N+](=O)[O-])c1
inactive: [1] 24.7% | [2] 16.6% | [3] 8.9% | [4] -5.55% | [5] -12.3% | [6] 30.8%

CC(=O)OCCC(C)CCC=C(C)C (stereo not drawn)
inactive: [1] 14.7% | [2] 19.1% | [3] -19.9% | [4] -18.1% | [5] -16.9% | [6] 2.4%

CN(C)c1ccc2nc3ccc(=N)cc-3sc2c1
inactive: [1] 4.55% | [2] -19.1% | [3] 18.6% | [4] 7.45% | [5] -15.2% | [6] 22.4%

Cc1cc(N2CCC(N3CCCC3)CC2)nc(/N=C(\N)Nc2ccc(Cl)c(Cl)c2)n1
inactive: [1] 18.1% | [2] -2.25% | [3] -6.05% | [4] -3.7% | [5] 4% | [6] 34%

CCC/C=C(\C)C(C)(C#N)C(=O)OCC (stereo not drawn)
inactive: [1] 3.1% | [2] -8.45% | [3] 10.8% | [4] -1.35% | [5] -17.7% | [6] -29.9%

CCCCOC(OCCCC)c1ccccc1
inactive: [1] -26.5% | [2] -9.5% | [3] 20.7% | [4] -18.6% | [5] -1.8% | [6] 12.2%

NC(C(=O)O)c1ccc([N+](=O)[O-])cc1 (stereo not drawn)
inactive: [1] -0.45% | [2] -14.1% | [3] 8.8% | [4] 7.25% | [5] -0.4% | [6] -14.7%

O=C(O)CSCSCC(=O)O
inactive: [1] 1.45% | [2] -26.4% | [3] -8.8% | [4] 20.2% | [5] 4.8% | [6] 3.1%

CCN=c1cc2sc3cc(NCC)c(C)cc3nc-2cc1C
inactive: [1] -22.1% | [2] -35.8% | [3] -16.4% | [4] -14.4% | [5] -15.4% | [6] -22.6%

C/C(=N\O)C1(O)CCCCC1
inactive: [1] 28.9% | [2] 3.55% | [3] 8% | [4] 13.7% | [5] 7.45% | [6] 15.8%

CNS(=O)(=O)c1ccc(Cl)c(Cl)c1
inactive: [1] -43.2% | [2] -5.1% | [3] -13.5% | [4] -55% | [5] -25.4% | [6] -40.9%

O=C(O)c1ccc(S(=O)(=O)O)cc1
inactive: [1] 8.55% | [2] 11.8% | [3] 0.45% | [4] -12.4% | [5] 18.5% | [6] 12.5%

OC1CCCc2ccccc21 (stereo not drawn)
inactive: [1] 17.6% | [2] 17.4% | [3] 13.6% | [4] -17.9% | [5] 0.85% | [6] 20.2%

CC1NC(=O)NC1CCCCCC(=O)O (stereo not drawn)
inactive: [1] 8.3% | [2] 11.4% | [3] 13.8% | [4] 12.5% | [5] 4.6% | [6] 17.3%

CC(=O)c1cc2c(cc1F)C(C)(C)CCC2(C)C
inactive: [1] -23.2% | [2] -30.4% | [3] -19.1% | [4] -32.5% | [5] -20.1% | [6] -18.6%

Cc1cc(=O)n(-c2ccc(F)cc2)[nH]1
inactive: [1] -5.15% | [2] -14.1% | [3] 22.1% | [4] 2.8% | [5] 50.6% | [6] 12.1%

c1csc(-c2cc(-c3cc(-c4cccs4)[nH]n3)n[nH]2)c1
inactive: [1] 9.4% | [2] -11.2% | [3] 6.35% | [4] -2.7% | [5] -3.05% | [6] 2.6%

Cc1cccc(CO)c1
inactive: [1] 14.3% | [2] -28.6% | [3] -25.1% | [4] -57% | [5] -18.4% | [6] -22.1%

CN(C)c1ccc(CNC(C(=O)c2ccccc2)c2ccccc2)cc1 (stereo not drawn)
inactive: [1] -31% | [2] -5.35% | [3] -15.6% | [4] -17.4% | [5] 8.3% | [6] -20.9%

CC(C)C(C#N)(C(C)C)C(C)C
inactive: [1] 23.3% | [2] 15.4% | [3] 4% | [4] -29.6% | [5] -1.95% | [6] 22.4%

O=C1C=C(O)C(=O)C=C1O
inactive: [1] 4.45% | [2] -10.2% | [3] 14.9% | [4] 0.4% | [5] -2.35% | [6] 28.5%

CCCCCCCCCCC(C)Br (stereo not drawn)
inactive: [1] 19.9% | [2] -12.1% | [3] 10.3% | [4] 1.3% | [5] 28.6% | [6] 1.75%

CCC(=O)Oc1ccc(OC)cc1
inactive: [1] 23.1% | [2] -13.4% | [3] 2.9% | [4] 29.4% | [5] 3.9% | [6] 23.6%

COc1cc(C2c3cc4c(cc3C3OC(=O)C2C3CO)OCO4)cc(OC)c1OC (stereo not drawn)
inactive: [1] -7.4% | [2] -9.95% | [3] -14.5% | [4] 6.25% | [5] -19.5% | [6] -3.85%

O=[N+]([O-])c1ccccc1N=Nc1ccc(O)cc1O
inactive: [1] 35.4% | [2] 21.1% | [3] 31.9% | [4] -23.4% | [5] 10.7% | [6] 39.2%

COCCCNC(=O)c1nnn2c1nc(N)c1cc(Cl)ccc12
inactive: [1] -2.65% | [2] 2.75% | [3] 25.6% | [4] 3.2% | [5] 23.6% | [6] 10.6%

CN1C(=O)CN2CCc3ccccc3C2c2cc(Cl)ccc21 (stereo not drawn)
inactive: [1] 33.3% | [2] 26.4% | [3] 47.6% | [4] 22.1% | [5] 48% | [6] 42.1%

CCOC(=O)C(C#N)Cc1ccccc1 (stereo not drawn)
inactive: [1] -0.85% | [2] -2.15% | [3] -3.85% | [4] -14.2% | [5] -1.6% | [6] -3.35%

Cc1cc(N)c(S(=O)(=O)O)c(N)c1
inactive: [1] -31.9% | [2] 5.65% | [3] -4% | [4] -15.1% | [5] 11.8% | [6] -57.8%

N#CCCN(CCCN1CCOCC1)CN1C(=O)c2ccccc2C1=O
inactive: [1] 5.8% | [2] 9.15% | [3] 35.5% | [4] 5.8% | [5] 34.6% | [6] 19.4%

CCC(C#N)(CC)c1ccccc1
inactive: [1] 16% | [2] 13.4% | [3] 11.1% | [4] 12.7% | [5] -3.2% | [6] 36.3%
